{"source": "the antibiotic and cytotoxicity screens of Wong et al. (2023)", "note": "Out of some 39,000 compounds screened, about 1,500 (3.8%) were called active. Many of the other results were omitted from the sample, so actives are more common in it than they were."}
{"tested_on": "HSkMC (human skeletal muscle cells)", "test": "cytotoxicity call (relative viability < 0.9)", "conditions": "10 µM"}
{"molecule": "COCCN1CCO[C@@H]2CN(Cc3cnn(C)c3)C[C@@H]21", "cytotoxicity call": "inactive"}
{"molecule": "Cc1ccccc1-c1ccc2c(c1)O[C@@H](CN(C)C(=O)Nc1ccc(C(F)(F)F)cc1)[C@H](C)CN([C@H](C)CO)S2(=O)=O", "cytotoxicity call": "inactive"}
{"molecule": "CN(C)N(C)C(=O)[C@@]1(Cc2ccccc2)CCCN(C(=O)[C@@H](Cc2c[nH]c3ccccc23)NC(=O)C(C)(C)N)C1", "cytotoxicity call": "inactive"}
{"molecule": "COc1ccc(NC(=O)N(C)C[C@@H]2OCCCC[C@H](C)Oc3ccc(NC(=O)Nc4ccc(C(F)(F)F)cc4)cc3C(=O)N([C@H](C)CO)C[C@@H]2C)cc1", "cytotoxicity call": "inactive"}
{"molecule": "CC[C@@H](C)NCCCCOc1ccc(Cl)cc1C(C)(C)C", "cytotoxicity call": "active"}
{"molecule": "CC(C)NC(=O)Nc1ccc2c(c1)CC(=O)N([C@@H](C)CO)C[C@@H](C)[C@@H](CN(C)S(=O)(=O)c1cn(C)cn1)O2", "cytotoxicity call": "inactive"}
{"molecule": "C[C@@H]1CCCCO[C@H](CN(C)S(=O)(=O)c2cccs2)[C@H](C)CN([C@@H](C)CO)C(=O)c2cc(NC(=O)Nc3ccc(C(F)(F)F)cc3)ccc2O1", "cytotoxicity call": "active"}
{"molecule": "CC(C)c1ccccc1Cc1cc(C(=O)Nc2ccc(S(=O)(=O)c3ccccc3C(C)(C)C)cc2)c(O)c(O)c1O", "cytotoxicity call": "active"}
{"molecule": "C[C@H]1CN([C@@H](C)CO)C(=O)c2cccc(NS(=O)(=O)c3ccc(F)cc3)c2O[C@@H]1CN(C)C(=O)Nc1ccc(C(F)(F)F)cc1", "cytotoxicity call": "inactive"}
{"molecule": "C[C@H]1CN([C@@H](C)CO)C(=O)c2cc(NC(=O)Nc3ccc(F)cc3)ccc2O[C@H]1CN(C)Cc1ccc(C(F)(F)F)cc1", "cytotoxicity call": "inactive"}
{"molecule": "C[C@H]1CN([C@@H](C)CO)C(=O)c2cc(NC(=O)Nc3cccc4ccccc34)ccc2O[C@@H]1CN(C)Cc1ccc(-c2ccccc2)cc1", "cytotoxicity call": "active"}
{"molecule": "COc1ccc(NC(=O)Nc2ccc3c(c2)C(=O)N([C@@H](C)CO)C[C@H](C)[C@@H](CN(C)C(=O)Nc2ccc(C(F)(F)F)cc2)OCCCC[C@H](C)O3)cc1", "cytotoxicity call": "inactive"}
{"molecule": "C[C@H](O)C#Cc1cnc2c(c1)C(=O)N([C@H](C)CO)C[C@@H](C)[C@@H](CN(C)C(=O)CN1CCOCC1)O2", "cytotoxicity call": "inactive"}
{"molecule": "C[C@H](CO)N1C[C@H](C)[C@H](CN(C)Cc2ccc(C(=O)Nc3ccccc3N)cc2)Oc2ccc(NC(=O)Cc3cn(C)c4ccccc34)cc2CC1=O", "cytotoxicity call": "active"}
{"molecule": "C[C@H](CO)N1C[C@H](C)[C@@H](CN(C)S(=O)(=O)c2ccc(Cl)cc2)Oc2c(NC(=O)Nc3ccc(C(F)(F)F)cc3)cccc2C1=O", "cytotoxicity call": "inactive"}
{"molecule": "Cc1noc(C)c1NC(=O)Nc1ccc2c(c1)C(=O)N([C@@H](C)CO)C[C@H](C)[C@H](CN(C)C(=O)Nc1ccc(C(F)(F)F)cc1)O2", "cytotoxicity call": "inactive"}
{"molecule": "C[C@@H]1CN([C@H](C)CO)C(=O)Cc2cc(NC(=O)Nc3ccc(F)cc3)ccc2O[C@H]1CN(C)Cc1ccc(-c2ccccc2)cc1", "cytotoxicity call": "active"}
{"molecule": "C=CCN1C(=O)[C@]2(O[C@H](CCn3cc([C@H](O)c4ccccc4)nn3)[C@@H]([Si](C)(C)c3ccc(OC)cc3)[C@@H]2C)c2cc(N3C(=O)c4cccc5cccc3c45)ccc21", "cytotoxicity call": "inactive"}
{"molecule": "CN(C)CCCNC(=O)C[C@@H]1C=C[C@@H](NC(=O)Cc2cccnc2)[C@H](CO)O1", "cytotoxicity call": "inactive"}
{"molecule": "COc1ccc2cc3[n+](cc2c1OC)CCc1cc2c(cc1-3)OCO2.[Cl-]", "cytotoxicity call": "inactive"}
{"molecule": "C=CCC[C@@H](Cc1ccc(F)cc1)C(=O)OC[C@H](Cc1c[nH]c2ccccc12)NC(=O)[C@@H](CC=C)CC(=O)N[C@H](CO)Cc1ccccc1", "cytotoxicity call": "inactive"}
{"molecule": "COc1ccc2c3c(n(c2c1)C)[C@@H](CO)N(C[C@]13CN(Cc2cccc(c2)F)C1)C(=O)C1CCOCC1", "cytotoxicity call": "active"}
{"molecule": "COc1ccc(CN(C)C[C@H]2OCCCC[C@H](C)Oc3ccc(NC(=O)c4ccccc4)cc3C(=O)N([C@H](C)CO)C[C@@H]2C)cc1", "cytotoxicity call": "inactive"}
{"molecule": "CC=Cc1ccc2n(c1=O)C[C@H]1[C@H](CO)[C@@H](C(=O)NC3CCC3)[C@@H]2N1S(=O)(=O)c1cn(C)cn1", "cytotoxicity call": "inactive"}
{"molecule": "COC(=O)CSc1nc(=O)c(C)n[nH]1", "cytotoxicity call": "inactive"}
{"molecule": "C[C@H](O)C#Cc1ccc2c(c1)O[C@H](CN(C)C(=O)Nc1ccccc1)[C@@H](C)CN([C@@H](C)CO)S2(=O)=O", "cytotoxicity call": "inactive"}
{"molecule": "COc1ccc(S(=O)(=O)Nc2ccc3c(c2)C(=O)N([C@@H](C)CO)C[C@H](C)[C@H](CN(C)Cc2ccc(C(F)(F)F)cc2)OCCCC[C@@H](C)O3)cc1", "cytotoxicity call": "inactive"}
{"molecule": "Cc1ccc(S(=O)(=O)Nc2ccc3c(c2)C(=O)N([C@H](C)CO)C[C@H](C)[C@H](CN(C)S(C)(=O)=O)O3)cc1", "cytotoxicity call": "inactive"}
{"molecule": "C[C@H]1CN([C@@H](C)CO)C(=O)Cc2cc(NC(=O)c3ccncc3)ccc2O[C@H]1CN(C)S(=O)(=O)c1ccc(F)cc1", "cytotoxicity call": "inactive"}
{"molecule": "Cc1ccc(S(=O)(=O)Nc2ccc3c(c2)C(=O)N([C@@H](C)CO)C[C@H](C)[C@@H](CN(C)Cc2ccc(C(F)(F)F)cc2)OCCCC[C@H](C)O3)cc1", "cytotoxicity call": "active"}
{"molecule": "COc1ccc(S(=O)(=O)N(C)C[C@@H]2Oc3ccc(NS(=O)(=O)c4cccs4)cc3C(=O)N([C@@H](C)CO)C[C@@H]2C)cc1", "cytotoxicity call": "inactive"}
{"molecule": "C[C@@H]1CN([C@H](C)CO)C(=O)c2cc(NC(=O)Nc3ccc(F)cc3)ccc2O[C@@H]1CN(C)Cc1ccc(Oc2ccccc2)cc1", "cytotoxicity call": "active"}
{"molecule": "COC(=O)C1=C(C)NC(C)=C(C(=O)OCCN2CCN(C(c3ccccc3)c3ccccc3)CC2)C1c1cccc([N+](=O)[O-])c1", "note": "(stereo not drawn)", "cytotoxicity call": "inactive"}
{"molecule": "C[C@H]1CN([C@@H](C)CO)C(=O)Cc2cc(NC(=O)Nc3ccc(C(F)(F)F)cc3)ccc2O[C@H]1CN(C)C(=O)NC1CCCCC1", "cytotoxicity call": "inactive"}
{"molecule": "COc1ccc(N(C(=O)CSc2ncccn2)[C@@H](C(=O)NCCc2ccccc2)c2cccs2)cc1Cl", "cytotoxicity call": "inactive"}
{"molecule": "C=CCN1C(=O)[C@]2(O[C@H](CCO)[C@@H]([Si](C)(C)c3ccc(OC)cc3)[C@@H]2C)c2cc(N(C=O)c3ccccc3)ccc21", "cytotoxicity call": "active"}
{"molecule": "C[C@H](CO)N1C[C@H](C)[C@@H](CN(C)Cc2ccc3c(c2)OCO3)Oc2c(NC(=O)Nc3ccc(C(F)(F)F)cc3)cccc2C1=O", "cytotoxicity call": "active"}
{"molecule": "C[C@@H]1CN([C@H](C)CO)C(=O)c2cc(NS(=O)(=O)c3cn(C)cn3)ccc2O[C@@H]1CN(C)Cc1ccncc1", "cytotoxicity call": "inactive"}
{"molecule": "CC(=O)O.Cc1c(-c2ccc(O)cc2)n(Cc2ccc(OCCN3CCCCCC3)cc2)c2ccc(O)cc12", "cytotoxicity call": "inactive"}
{"molecule": "C[C@@H]1CN([C@H](C)CO)C(=O)Cc2cc(NC(=O)Nc3ccc(C(F)(F)F)cc3)ccc2O[C@H]1CN(C)Cc1ccc(Oc2ccccc2)cc1", "cytotoxicity call": "active"}
{"molecule": "O=C1CN(S(=O)(=O)Cc2ccccc2)C[C@H]2[C@H](c3ccc(C#Cc4ccc(F)cc4)cc3)[C@H](CO)N12", "cytotoxicity call": "active"}
{"molecule": "C[C@@H]1CN([C@@H](C)CO)C(=O)c2cc(NS(=O)(=O)c3cccs3)ccc2O[C@@H](C)CCCCO[C@H]1CN(C)Cc1ccccc1", "cytotoxicity call": "inactive"}
{"molecule": "CO[C@@H]1CN(C)C(=O)c2ccc(NS(C)(=O)=O)cc2OC[C@@H](C)N(S(=O)(=O)CC(F)(F)F)C[C@H]1C", "cytotoxicity call": "inactive"}
{"molecule": "O=C(O)[C@@H]1CCCNC1", "cytotoxicity call": "inactive"}
{"molecule": "C=CC[C@H](CC(=O)N(CCO)Cc1ccccc1)C(=O)N[C@@H](COC(=O)[C@H](CC=C)CC(=O)OC(C)(C)C)Cc1c[nH]c2ccccc12", "cytotoxicity call": "inactive"}
{"molecule": "C[C@@H]1CCCCO[C@@H](CN(C)S(C)(=O)=O)[C@@H](C)CN([C@H](C)CO)C(=O)c2cc(NC(=O)CCCN(C)C)ccc2O1", "cytotoxicity call": "inactive"}
{"molecule": "C[C@H]1CN([C@@H](C)CO)C(=O)Cc2cc(NC(=O)Cc3ccccc3)ccc2O[C@@H]1CN(C)C(=O)Nc1cccc2ccccc12", "cytotoxicity call": "inactive"}
{"molecule": "C[C@@H]1CCCCO[C@@H](CN(C)S(=O)(=O)c2cccs2)[C@H](C)CN([C@@H](C)CO)C(=O)c2cc(NC(=O)CCC(F)(F)F)ccc2O1", "cytotoxicity call": "inactive"}
{"molecule": "CCc1oc2ccccc2c1C(=O)c1cc(Br)c(O)c(Br)c1", "cytotoxicity call": "inactive"}
{"molecule": "C[C@@H]1CN([C@H](C)CO)C(=O)Cc2cc(NC(=O)Nc3ccc(C(F)(F)F)cc3)ccc2O[C@H]1CN(C)Cc1ccccc1", "cytotoxicity call": "active"}
{"molecule": "NC(=O)CSc1ccccn1", "cytotoxicity call": "inactive"}
{"molecule": "O=C(Nc1ccc(C(F)(F)F)cc1)Nc1cccc(Cl)c1", "cytotoxicity call": "active"}
{"molecule": "C[C@@H]1CN([C@H](C)CO)C(=O)c2cc(NC(=O)C3CCCCC3)ccc2O[C@@H](C)CCCCO[C@H]1CN(C)S(=O)(=O)c1cccs1", "cytotoxicity call": "inactive"}
{"molecule": "C[C@H](CO)N1C[C@H](C)[C@@H](CN(C)Cc2ccc3c(c2)OCO3)OCCCC[C@H](C)Oc2ccc(NC(=O)Nc3cccc4ccccc34)cc2C1=O", "cytotoxicity call": "active"}
{"molecule": "CC(/C=C/C(=O)NO)=C\\c1ccccc1OCc1cn(C[C@@H]2CCCN2S(=O)(=O)c2ccc(C)cc2)nn1", "cytotoxicity call": "inactive"}
{"molecule": "C[C@H](CO)N1C[C@H](C)[C@H](CN(C)Cc2ccc(C(F)(F)F)cc2)Oc2ccc(NC(=O)Nc3ccc(F)cc3)cc2C1=O", "cytotoxicity call": "inactive"}
{"molecule": "C[C@H](CO)N1C[C@H](C)[C@H](CN(C)Cc2ccc(Cl)c(Cl)c2)OCCCC[C@H](C)Oc2ccc(NC(=O)NC3CCCCC3)cc2C1=O", "cytotoxicity call": "inactive"}
{"molecule": "OC[C@H]1O[C@@H](n2cnc3c(NCc4ccco4)ncnc32)[C@H](O)[C@@H]1O", "cytotoxicity call": "inactive"}
{"molecule": "C[C@@H]1CCCCO[C@H](CN(C)Cc2ccc3c(c2)OCO3)[C@H](C)CN([C@H](C)CO)C(=O)c2cc(NC(=O)Nc3cccc4ccccc34)ccc2O1", "cytotoxicity call": "active"}
